PubChem BioAssay AID720514 (Broad Institute, 2013)
About 300 (14%) of roughly 2,100 compounds were called active. About 2% were inconclusive and are not listed.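 The calls were made as follows: active = every replicate test run called active, with the signal falling and half-maximal concentration within twice the top valid dose; inconclusive = the replicate test runs disagree in their calls; inactive = every test run inactive, including effects in the opposite direction.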 The list is a sample of the results. Measured potencies and affinities stand elsewhere.

Test: reduced cellular PGC1a acetyl-lysine signal – cell-based, cherry-picked samples, dose response (AID 720514);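 also: actives lower the acetylation signal so they count as inhibitors of PGC1a acetylation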
Details: U2OS PGC1a acetylation, AlphaLISA, overnight; series mostly up to 19.5 µM

outcome, inactive:
O=C(NCc1ccccc1)C(c1ccccc1)N(C(=O)c1csnn1)c1ccc(F)cc1 (stereo unspecified)
O=C(Nc1ccc(Nc2ccncc2)cc1)c1ccc([N+](=O)[O-])cc1
CCC(=O)N1C[C@H](C)[C@@H](OC)CN(C)C(=O)c2ccc(NC(=O)Nc3ccccc3)cc2OC[C@@H]1C
CO[C@@H]1CN(C)C(=O)c2cc(NC(=O)c3ccc(Oc4ccccc4)cc3)ccc2OC[C@@H](C)NC[C@@H]1C
CCC(=O)Nc1ccc2c(c1)OC[C@@H](C)N(C(=O)c1cnccn1)C[C@H](C)[C@H](OC)CN(C)C2=O
CCOC(=O)C1(N(CC)CC)Sc2cc(C)ccc2NC1=O (stereo unspecified)
CC(=O)Nc1sc2c(c1-c1nc3ccccc3s1)CN(C(C)C)CC2
C[C@@H]1CN([C@H](C)CO)C(=O)CCCn2nncc2CO[C@H]1CN(C)C(=O)C1CC1
O=C(Cc1ccccc1)Nc1ccc(NC(=O)c2ccco2)nc1
CC(=O)C1=CCC(c2cccc3ccccc23)N(S(=O)(=O)c2ccc(C)cc2)C1 (stereo unspecified)
CCOC(=O)N1CCN(C(=O)C(NS(=O)(=O)c2cccc3nsnc23)c2ccccc2)CC1 (stereo unspecified)
O=C(COC(=O)c1ccco1)NCc1ccc2c(c1)OCO2
Cc1cccc(CS(=O)(=O)c2ncc(Cl)c(C(=O)Nc3ccc(F)cc3)n2)c1
COc1ccc(C2CC(=O)N(C)c3ccccc3S2)cc1 (stereo unspecified)
CC1(C)CCCN(C(=O)N2c3ccccc3Sc3ccccc32)C1
Cc1ccc(S(=O)(=O)CCSC(=N)N)cc1
CC1CC1C(=O)OCC(=O)NCc1ccc(Cl)cc1 (stereo unspecified)
CC(=O)c1ccc(NC(=O)CSCC(=O)Nc2ccc3ccccc3c2)cc1
COc1ccc(CC(=O)OCC(=O)NCc2ccco2)cc1
O=C(NCc1ccco1)c1scc2c1OCCO2
CC1CCCCN1C(=O)/C(=C\c1ccccc1)c1ccccc1 (stereo unspecified)
CCSc1ccc(NC(=O)c2cccnc2)cc1
CCS(=O)(=O)N[C@H]1C=C[C@H](CC(=O)N2CCCCC2)O[C@H]1CO
C[C@H]1CN([C@@H](C)CO)S(=O)(=O)c2ccc(-c3cncnc3)cc2O[C@H]1CN(C)C(=O)CN(C)C
CC(=O)N(C)C[C@H]1Oc2cc(-c3ccc(C#N)cc3)ccc2S(=O)(=O)N([C@@H](C)CO)C[C@@H]1C
COc1ccc(S(=O)(=O)Nc2ccc3c(c2)C(=O)N([C@@H](C)CO)C[C@@H](C)[C@H](CN(C)S(=O)(=O)c2ccc(Cl)cc2)OCCCC[C@H](C)O3)cc1
COc1cc(CN2CC3(CCN(S(=O)(=O)c4cccs4)CC3)c3c(n(C)c4cc(OC)ccc34)[C@H]2CO)cc(OC)c1
O=S(=O)(c1cccc(F)c1)N1CCN(Cc2cc3c(cc2Br)OCCO3)CC1
Cc1ccc(-n2cccn2)c(CN2CCCC(C(=O)c3sccc3C)C2)c1 (stereo unspecified)
CCCNC(=O)[C@H]1[C@H](CO)[C@H]2Cn3c(ccc(-c4ccccc4)c3=O)[C@H]2N1C(=O)C1CC1
Cc1cc2c(cc1S(=O)(=O)N1CCc3ccccc31)NC(=O)CO2
CCOc1ccccc1N(C)C(=O)C1CCN(S(=O)(=O)c2cccc3nonc23)CC1
CCOC(=O)C1=CC[C@@H](c2ccc([N+](=O)[O-])cc2)N(S(=O)(=O)c2ccc(C)cc2)[C@H]1c1ccccc1
Cc1ccc(-c2nnc(N3CCN(C(=O)COc4ccccc4)CC3)c3ccccc23)cc1
CN1/C(=C\C(=O)c2cccc(S(=O)(=O)N3CCCCC3)c2)C(C)(C)c2ccccc21
CCOc1ccccc1CN1CCN(C2CCC2)CC1CCO (stereo unspecified)
CC(=O)c1cccc(N(C(=O)Cn2nnc3ccccc32)C(C(=O)NCc2ccccc2)c2ccccn2)c1 (stereo unspecified)
COc1ccc(OC)c(NC(=O)CSc2nnc(-c3cccnc3)s2)c1
COc1ccc(-c2nc(N)c(C#N)c(-c3cccnc3)c2C)cc1
CCCOc1ccc(C(=O)Nc2cccnc2)cc1
CCOC(=O)c1c(-c2ccc(C)cc2C)csc1NC(=O)CSc1nnnn1C
CCOC(=O)c1oc2ccc(S(=O)(=O)N3CCC(C)CC3)cc2c1C
O=C(CCCn1c(=O)[nH]c2cc(Cl)ccc2c1=O)NCCC1=CCCCC1
C[C@@H]1CN([C@H](C)CO)C(=O)c2c(c3ccccc3n2C)-c2ccccc2CO[C@@H]1CN(C)C(=O)Nc1ccccc1C(F)(F)F
COc1cc(OC)c2c(-c3cccc(-c4cccc(C)c4)c3)cc(=O)oc2c1
COc1ccc(CCNC(=O)c2cc(-c3ccco3)on2)cc1OC
O=C1OC(Oc2ccc(Br)cc2)(c2ccccc2)c2ccccc21 (stereo unspecified)
CC(=O)c1ccc(NC(=O)N2CCc3ccccc3C2)cc1
CC(=O)c1cccc(N(C(=O)c2cnccn2)C(C(=O)NCc2ccccc2)c2ccco2)c1 (stereo unspecified)
C[C@@H]1CN([C@@H](C)CO)C(=O)Cc2cc(NC(=O)Cc3ccccc3)ccc2O[C@H]1CN(C)C(=O)Nc1ccccc1
C[C@H](CO)N1C[C@H](C)[C@@H](CN(C)Cc2ccc3c(c2)OCO3)Oc2ccc(NC(=O)Nc3ccc4c(c3)OCO4)cc2CC1=O
C[C@H]1CN([C@@H](C)CO)C(=O)c2cccc(NC(=O)c3cnccn3)c2O[C@H]1CN(C)Cc1ccc(C(=O)Nc2ccccc2N)cc1
C[C@@H]1CN([C@@H](C)CO)C(=O)c2cccc(NC(=O)c3ccc(-c4nccs4)cc3)c2O[C@@H]1CN(C)C(=O)Nc1ccc(C(F)(F)F)cc1
C[C@H]1CN([C@@H](C)CO)C(=O)c2cccc(NC(=O)Nc3cccc4ccccc34)c2O[C@H]1CN(C)Cc1ccc(C(=O)Nc2ccccc2N)cc1
Cc1cc(Cn2nc(C(=O)NCc3cccc(C(F)(F)F)c3)cc2-c2ccccc2)on1
C[C@@H]1CN([C@@H](C)CO)C(=O)c2c(c3ccccc3n2C)-c2ccccc2CO[C@@H]1CN(C)C(=O)Nc1cccc(C(F)(F)F)c1
C=C/C=C/[C@@H]1C(=C)CN2[C@H]1[C@H](Cc1ccccc1)OC(=O)[C@@H]2Cc1ccccc1
O=C(NCCC(c1ccccc1)c1ccccc1)c1ccc(Br)o1
CC(C)[C@H](C)NC(=O)N(C)C[C@H]1OCc2ccccc2-c2c(n(C)c3ccccc23)C(=O)N([C@H](C)CO)C[C@H]1C
COc1ccc2c(c1)CCc1c(C(=O)NCCCn3ccnc3)noc1-2
Cc1ccc(S(=O)(=O)N[C@@H]2C=C[C@H](CC(=O)NCCN3CCCCC3)O[C@@H]2CO)cc1
CCCCC(=O)Nc1ccc(C(=O)NCCCn2ccnc2)cc1
OC[C@H]1O[C@@H](n2cnc3c(NCc4ccco4)ncnc32)[C@H](O)[C@@H]1O
O=C(Nc1ccccc1F)N1CCCCN2[C@H](CO)[C@H](c3ccc(C#Cc4ccccc4)cc3)[C@H]2C1
O=C(Nc1ccc(F)cc1)N1CCN(c2nc3ccccc3s2)CC1
O=C(Nc1ccc(F)cc1)N1CCCCN2[C@@H](CO)[C@@H](c3ccc(C#Cc4ccccc4)cc3)[C@@H]2C1
O=c1[nH]nc(SCCS(=O)(=O)c2ccc(F)cc2)n1-c1ccccc1
Cc1cc(C)cc(N(CC(=O)NC2CC3CCC2C3)S(C)(=O)=O)c1 (stereo unspecified)
O=C(CN1CCC(N2CCCCC2)CC1)N1CCCc2ccccc21
CCCc1cc2c(cc1N(C)S(=O)(=O)c1ccccc1)OCO2
Cc1ccc(NC(=O)CN2CCC(NC(=O)Cc3ccccc3)CC2)c(C)c1
O=C(Nc1ccccc1-c1ccccc1)NC1CC2CCCC(C1)N2Cc1ccc(F)cc1 (stereo unspecified)
Cc1nn2c(NCCCN3CCOCC3)c3c(nc2c1-c1ccccc1)CCC3
O=C(Cn1nc(C(=O)O)c2ccccc2c1=O)Nc1cccc(Br)c1
COC(=O)c1cc2ccsc2n1CC(=O)Nc1cc(Cl)ccc1OC
Cc1ccc(/C(N)=N/OC(=O)c2ccco2)cc1
CCCCN(CCCC)S(=O)(=O)c1ccc2oc(C(=O)N3CCOCC3)c(C)c2c1
COC(=O)[C@@]1(C)[C@H]2C(=O)N(Cc3ccccc3)C(=O)[C@H]2[C@H]2CN=C(SCC3CC3)N21
COc1ccc(-n2c(=O)c3c4c(sc3n3c(=S)[nH]nc23)CCC4)cc1
CCOc1ccc(NC(=O)CN2CCC(n3cnc4cc(F)ccc43)CC2)cc1
CO[C@@H](C(=O)N(C)C[C@H]1OCc2ccccc2-c2c(n(C)c3ccccc23)C(=O)N([C@H](C)CO)C[C@H]1C)c1ccccc1
Cc1ccccc1NC(=O)c1nc(S(C)(=O)=O)ncc1Cl
Cc1ccc(Cl)cc1NC(=O)Cn1nc(-c2cccs2)ccc1=O
C[C@@H]1CN([C@H](C)CO)C(=O)c2c(c3ccccc3n2C)-c2ccccc2CO[C@@H]1CN(C)C(=O)Nc1ccc2c(c1)OCO2
CC(Oc1ccc(Cl)cc1Cl)c1nc(-c2ccc(NC(=O)c3cccnc3)cc2)no1 (stereo unspecified)
Cc1ccc(-c2nn(C)c(=O)c3ccccc23)cc1S(=O)(=O)NCCN(C)C
O=C(C[C@H]1CC[C@H](NC(=O)NC2CCCCC2)[C@H](CO)O1)NCc1ccc(Cl)cc1
CCCCSc1ccc(NC(=O)c2cccnc2)cc1
CCn1c(SCC(N)=O)nnc1C(C)C
O=C1NC(=Nc2ccccc2Cl)S/C1=C\c1cccc([N+](=O)[O-])c1O
CC1(Cc2ccc(Cl)s2)C(=O)Nc2c(Cl)ccc(Cl)c21 (stereo unspecified)
O=C(NCc1ccccc1)N1CCC(n2cnc3cc(F)ccc32)CC1
COc1ccc(C(=O)NN(C)c2nc(-c3ccccc3)cc(C)c2S(C)(=O)=O)cc1
O=C(NCc1ccccc1)c1ccc(NC(=O)C2CC2)cc1
CSc1nn(-c2ccc(C(=O)OC(C(=O)NC(N)=O)C(C)C)cc2)c(=S)s1 (stereo unspecified)
CC(=O)Nc1ccc(NC(=O)CN(c2cc(Cl)ccc2Cl)S(C)(=O)=O)cc1
Cc1nc(N2CCN(S(=O)(=O)c3ccc(F)cc3)CC2)c2c(-c3cccs3)csc2n1
Cc1ccc(S(=O)(=O)NC(CC(C)C)C(=O)N2CCCCCCC2)cc1 (stereo unspecified)
Nc1ccccc1Oc1ncc(C(F)(F)F)cc1Cl
O=[N+]([O-])c1ccc(S(=O)(=O)c2cccc(C(F)(F)F)c2)nc1
CCOC(=O)c1sc2nc(C)nc(NCc3ccccc3OC)c2c1C
CCO[C@H]1OC(C(=O)Nc2ccccc2)=C[C@@H](c2csc3ccccc23)[C@@H]1CCCO
O=C(NCCCN1CCOCC1)c1ccccc1N1C(=O)[C@@H]2Cc3c([nH]c4ccccc34)C(c3ccccc3)N2C1=O (stereo partly specified)
O=C(Cc1ccccn1)NCC[C@@H]1CC[C@@H](NC(=O)Nc2ccc(C(F)(F)F)cc2)[C@@H](CO)O1
O=C(Cc1ccccn1)NCC[C@@H]1CC[C@H](NC(=O)Nc2ccc(C(F)(F)F)cc2)[C@@H](CO)O1
Cc1cccc2sc(N3CCN(C(=O)c4cccs4)CC3)nc12
